Compound activity: PubChem BioAssay, National Center for Advancing Translational Sciences (NCATS)
NS1 function inh = qHTS Assay for Inhibitors of Influenza NS1 Protein Function; Potency, µM (top dose mostly 46.1 µM), for the others: at the top dose activity, positive = more growth; 0.4% of 270,000 active; note: potency is the fitted concentration of half-maximal effect; actives are rising curves; nearly all actives have a fitted effect of over 50% in size
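Recovery from NS1-induced slow growth read by OD600 in budding yeast switched to galactose assay medium (pH 6.0, -URA) at 1:100 dilution. Compound 23 nl per well; the matching strain lacking NS1 serves as control.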
SARS PLpro yeast = qHTS of Yeast-based Assay for SARS-CoV PLP; 0.19% of 330,000 active; Potency, µM (highest dose often 32.9 µM), without a hit: at the top dose activity, positive = growth rescue, most hits filed as activators; AID 485353, 2010; S. cerevisiae expressing SARS-CoV PLpro, growth rescue; note: potency is the fitted concentration of half-maximal effect; 0% is about no effect; nearly all actives have a fitted effect of over 55% in size
Shiga inhibitor = A qHTS for Small Molecule Inhibitors of Shiga Toxin; 9.2% of 290,000 active; AID 2315, 2010; Vero cells, Shiga toxin protein synthesis inhibition reporter; inhibition, % at 38.7 µM; in the data active = inhibition mostly above about 28%, no sharp cut-off; inactive = mostly below about 43%; note: 0% is about no effect
Cycloheximide cs = Cycloheximide Counterscreen for Small Molecule Inhibitors of Shiga Toxin; 12% of 300,000 active; cell reporter, cycloheximide protein synthesis inhibition counterscreen; max response, %; in the data active = max response mostly above about 13%, no sharp cut-off; inactive = mostly below about 14%; note: read at 38.3 µM for the half of the compounds with a filed dose; 0% is about no effect
* hit, by the source's call. Rows were chosen to be rich in hits. Some 12% of all compounds tested hit in one or more screens of this group. Unless noted, calls come from the whole dose curve.

`N#Cc1ccc(OCC(=O)NCC(c2cccs2)N2CCOCC2)cc1` (stereo not given) gave NS1 function inh 3%, SARS PLpro yeast -4%, Shiga inhibitor -2 and Cycloheximide cs -1.
Screening Brc1ccc(-c2nn3c(-c4ccccn4)nnc3s2)o1 returned NS1 function inh -45%, SARS PLpro yeast -6%, Shiga inhibitor 25 and Cycloheximide cs 14*.
`Cc1nnc(NC(=O)CSCc2cc(=O)c3ccccc3[nH]2)s1` gave SARS PLpro yeast -3%.
For CC(=O)c1ccc(NC(=O)CSc2nnc(-c3ccoc3C)n2Cc2ccccc2)cc1 the results were NS1 function inh 2%, SARS PLpro yeast 0%, Shiga inhibitor 31* and Cycloheximide cs 24*.
O=C(Nc1ccc([N+](=O)[O-])cc1Br)c1cc2ccccc2nc1Cl was read as NS1 function inh -5%, SARS PLpro yeast 0%, Shiga inhibitor -2 and Cycloheximide cs 2.
`Cc1c(Br)c([N+](=O)[O-])nn1C(C)C(=O)N1CCc2ccccc2C1` (stereo not given) gave NS1 function inh 28%, SARS PLpro yeast 1%, Shiga inhibitor 30* and Cycloheximide cs 27*.
For CCn1c(SCC(=O)c2cc(C)n(CC3CCCO3)c2C)nc2ccccc21 (stereo not given) the results were NS1 function inh -7%, SARS PLpro yeast 0%, Shiga inhibitor 35 and Cycloheximide cs 37*.
O=C(O)c1cccc(NC(=S)NC(NC(=O)c2cccc([N+](=O)[O-])c2)C(Cl)(Cl)Cl)c1 (stereo not given) was read as NS1 function inh inconclusive, SARS PLpro yeast 7%, Shiga inhibitor 21 and Cycloheximide cs 11*.
Cc1ccc(C)c(Sc2ccc(S(=O)(=O)Nc3ccc(C(=O)O)cc3)cc2)c1 was read as SARS PLpro yeast 9%.
For Cc1ccc(N=Cc2nc(-c3ccc(C)cc3)oc2O)cc1 the results were SARS PLpro yeast 8%, Shiga inhibitor 97* and Cycloheximide cs 27*.
`CCCc1oc2c(c(=O)c1CC)C(=O)CC(C)(C)C2` gave NS1 function inh -6%, SARS PLpro yeast 3%, Shiga inhibitor -8 and Cycloheximide cs -1.
`O=C(NCCCN1CCCC1=O)Nc1ccc([N+](=O)[O-])cc1` gave NS1 function inh -1%, SARS PLpro yeast 1%, Shiga inhibitor 43 and Cycloheximide cs 18*.
For Oc1ccc2nnc3c(Br)cnn3c2c1 the results were NS1 function inh -30%, SARS PLpro yeast -9%, Shiga inhibitor 4 and Cycloheximide cs -3.
`CC(C)(C)c1ccc(NC(=O)c2c(F)cccc2Cl)cc1` gave NS1 function inh -1%, SARS PLpro yeast -2%, Shiga inhibitor 55* and Cycloheximide cs 31*.
Screening C=CCn1cc(C(=O)NCCCN(CC)CC)c(=O)c2cc(S(=O)(=O)N3CCC(C)CC3)ccc21 returned NS1 function inh -3%, SARS PLpro yeast -3%, Shiga inhibitor -3 and Cycloheximide cs -2.
For CC(C)Sc1nnc(-c2c[nH]c3ccccc23)n1C the results were NS1 function inh -51%, SARS PLpro yeast -3%, Shiga inhibitor 121* and Cycloheximide cs 50*.
For CN(C)S(=O)(=O)c1ccc(NC(=S)NC(=O)c2ccc(Br)o2)cc1 the results were SARS PLpro yeast 0%, Shiga inhibitor 0 and Cycloheximide cs 5.
For CCOC(=O)C1=C(N)OC2=C(C(=O)CCC2)C1c1ccccc1OCC (stereo not given) the results were NS1 function inh -1%, SARS PLpro yeast 12%, Shiga inhibitor 18 and Cycloheximide cs -1.
C[C@@H](CN=[N+]=[N-])CN1CC[C@H](O)CCC1=O was read as NS1 function inh -1%, SARS PLpro yeast -4%, Shiga inhibitor -3 and Cycloheximide cs -3.
Screening CN1C(=O)c2ccc(N3CCCC3)cc2C1=O returned NS1 function inh -54%, SARS PLpro yeast 3%, Shiga inhibitor 55* and Cycloheximide cs 15*.
O=C(COc1ccccc1C(=O)c1cnn(-c2ccccc2)c1)Nc1ccc2ccccc2c1 was read as NS1 function inh 9%, SARS PLpro yeast -3%, Shiga inhibitor 20 and Cycloheximide cs 57*.
`Cc1ccc(NC(=O)c2cnn(-c3ccccc3)c2C)cc1C` gave NS1 function inh -43%, SARS PLpro yeast -23%, Shiga inhibitor 39 and Cycloheximide cs 16.
`O=[N+]([O-])c1nn(-c2ccc3c(c2)OCCO3)n(O)c1=Nc1ccccc1` gave NS1 function inh -14%, SARS PLpro yeast -50%, Shiga inhibitor 168* and Cycloheximide cs 142*.
Screening O=C1C=C(O)C(n2cncn2)C(c2ccc3c(c2)OCO3)C1 (stereo not given) returned SARS PLpro yeast 0%, Shiga inhibitor -11 and Cycloheximide cs 0.
For CCC(=O)N1CCc2cc(S(=O)(=O)NC(C(=O)NCc3ccc(F)cc3)C(C)C)ccc21 (stereo not given) the results were NS1 function inh 11%, SARS PLpro yeast -4%, Shiga inhibitor 7 and Cycloheximide cs -5.
For COc1cccc(C2=NOC(C(=O)NC(C)C)C2)c1 (stereo not given) the results were NS1 function inh -6%, SARS PLpro yeast -2%, Shiga inhibitor 25 and Cycloheximide cs -3.
Screening O=C(CCCSc1ccccc1)Nc1nc(-c2ccccn2)cs1 returned NS1 function inh -80%, SARS PLpro yeast -11%, Shiga inhibitor -8 and Cycloheximide cs 7.
Screening O=C(c1ccc(F)cc1)n1ccc(-c2cnc(-c3ccccc3)s2)n1 returned NS1 function inh -64%, SARS PLpro yeast -16%, Shiga inhibitor 73* and Cycloheximide cs 41*.
CCN(CC)CCn1c(=N)n(CC(=O)c2ccc(C)cc2)c2ccccc21 was read as NS1 function inh 10%, SARS PLpro yeast 1% and Cycloheximide cs 27*.
For COc1ccc(CCNC(=O)CCC(=O)n2ncc3cc(C)ccc32)cc1OC the results were NS1 function inh -6%, SARS PLpro yeast -1%, Shiga inhibitor 13 and Cycloheximide cs 5.
Screening COc1cc(Nc2ccc(C(=O)O)cc2[N+](=O)[O-])cc(OC)c1 returned NS1 function inh -18%, SARS PLpro yeast -10%, Shiga inhibitor 2 and Cycloheximide cs -4.
Screening CC1CCc2c(C(=O)NCc3cccnc3)csc2C1 (stereo not given) returned NS1 function inh 2%, SARS PLpro yeast -20%, Shiga inhibitor -7 and Cycloheximide cs 6.
COc1cccc(N2CCN(C(=O)c3ccc4ccccc4c3)CC2)c1 was read as SARS PLpro yeast 1%.
For CNc1nc(SC(C)C(=O)Nc2ccc(Cl)c(Cl)c2)nc(N2CCOCC2)n1 (stereo not given) the results were SARS PLpro yeast 4%, Shiga inhibitor -17 and Cycloheximide cs 2.
Screening CC1(NC(=O)CCc2nc3sc4c(c3c(=O)[nH]2)CCCC4)CCS(=O)(=O)C1 (stereo not given) returned SARS PLpro yeast -1%.
Nc1ccc(C2=Nc3cccc4cccc(c34)N2)cc1 was read as NS1 function inh 1%, SARS PLpro yeast -17%, Shiga inhibitor 7 and Cycloheximide cs 8.
NC(=O)/C(=C/c1cccnc1)NC(=O)c1ccccc1 was read as NS1 function inh 7%, SARS PLpro yeast 3%, Shiga inhibitor 7 and Cycloheximide cs -1.
`CN(C)S(=O)(=O)c1cccc(-c2cn3cc(Cl)ccc3n2)c1` gave NS1 function inh -5%, SARS PLpro yeast -2%, Shiga inhibitor 20 and Cycloheximide cs 28*.
Screening COc1ccc(C(=O)NNC(=O)Cc2nc3ccccc3n2C)cc1 returned SARS PLpro yeast 2%.
O=C(Nc1ccc(-c2nc3ccccc3[nH]2)cc1)c1ccco1 was read as NS1 function inh 0%, SARS PLpro yeast -7%, Shiga inhibitor 109* and Cycloheximide cs 43*.
Screening CCn1cc(/C=N/N=C2\CCC3C4CCc5cc(O)ccc5C4CC[C@]23C)c(C)n1 (stereo not given in full) returned NS1 function inh 1%, SARS PLpro yeast -7%, Shiga inhibitor -10 and Cycloheximide cs -3.
